# In the supplement of paper PMC10498489:
# The whole screen tested about 2,300 compounds, of which about 330 (14%) showed activity. Not all results are given here. Values without a mark were called inactive.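 Rule for the calls: active = median modified Z-score above 1.96; inactive = 1.96 or below.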
# System: HepG2 Srxn1-GFP reporter cells (+30 nM CDDO-Me)
# Experiment: Srxn1-GFP intensity median modified Z-score relative to plate median; higher = stronger NRF2 / oxidative stress reporter activation, active = hit call of the paper
# Details: 10 µM; exposure time: 24h
# Outline: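 HepG2 Srxn1-GFP BAC reporter cells were seeded at 20,000 per well in 96-well plates and co-exposed for 24 h to compound at 10 μM and an NRF2 activator at 30 nM, with DMSO at ≤0.1%, in three replicate plates. Cells were fixed with formaldehyde, stained with Hoechst and imaged by confocal microscopy, and cytoplasmic GFP was measured per cell, with images holding under 100 cells discarded. The reported value is the median over replicates of each plate's modified Z-score of GFP intensity. For this score, scaling used 1.4826 × median absolute deviation.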
row,Compound,Srxn1-GFP intensity median modified Z-score
1,Cc1cn[nH]c1 [euspeclibcmpd2196],1.06
2,COc1ccc2c(c1OC)C(=O)O[C@H]2[C@H]1c2c(cc3c(c2OC)OCO3)CCN1C [euspeclibcmpd216],0.635
3,CC(=O)OCC(CCn1cnc2c[nH]c(=N)nc21)COC(C)=O [euspeclibcmpd712],0.533
4,Oc1c(Br)cc(Br)c2cccnc12 [euspeclibcmpd1032],4.39 (active)
5,Cn1nnnc1SC=C1CSC2C(NC(=O)C(O)c3ccccc3)C(=O)N2C1C(=O)O (stereo not given) [euspeclibcmpd2229],-0.103
6,S=C1SCN(Cc2ccccc2)CN1Cc1ccccc1 [euspeclibcmpd1200],10 (active)
7,CCCCC/C=C/CCC(=O)N[C@H]1[C@H](Oc2c3cc4cc2Oc2ccc(cc2Cl)[C@@H](O[C@@H]2O[C@H](CO)[C@@H](O)[C@H](O)[C@H]2NC(C)=O)c2[nH]c(O)c(c5ccc(O)c(c5)c5c(OC6O[C@H](CO)[C@@H](O)[C@H](O)[C@@H]6O)cc(O)cc5c(=C(O)O)[nH]c2O)NC(=O)[C@@H]4NC(=O)[C@H]2NC(=O)C(Cc4ccc(c(Cl)c4)O3)NC(=O)[C@H](N)c3ccc(O)c(c3)Oc3cc(O)cc2c3)O[C@H](CO)[C@@H](O)[C@@H]1O (stereo partly drawn) [euspeclibcmpd852],-0.162
8,N=c1ccn(C2O[C@H](CO)[C@@H](O)[C@H]2O)c(=O)[nH]1 (stereo not given in full) [euspeclibcmpd2152],-0.285
9,COc1cc(C(=O)NCc2ccc(OCCN(C)C)cc2)cc(OC)c1OC [euspeclibcmpd309],0.482
10,O=C1O[C@H](C(O)CO)C(O)=C1O (stereo partly drawn) [euspeclibcmpd2046],-0.841
11,CC(=O)O[C@H]1CC[C@@]2(C)C(C[C@@H](OC(C)=O)[C@]3(C)C2CC[C@@]2(C)[C@H](c4ccoc4)OC(=O)C4O[C@]423)C1(C)C (stereo partly drawn) [euspeclibcmpd2319],5.12 (active)
12,CN(CCOC(c1ccccc1)c1ccccc1)S(C)(=O)=O,1.57
13,C/C(=C(/CCOP(=O)(O)O)SC(=O)c1ccccc1)N(C=O)Cc1c[nH]c(C)nc1=N [euspeclibcmpd1052],1.09
14,Cc1cc(=O)oc2cc(O)c(O)cc12 [euspeclibcmpd1370],-0.517
15,CN1CCC[C@@H]1Cc1c[nH]c2ccc(CCS(=O)(=O)c3ccccc3)cc12 [euspeclibcmpd938],-0.193
16,CC(C)C(=O)C1C(=O)O[C@@H](c2ccoc2)[C@]2(C)C(O)[C@@H](O)[C@@]34OC5(C)OC67CC(C)(C(O)[C@]6(O)[C@@H](O)[C@]3(O5)C12)[C@H](CC(=O)O)[C@]74C (stereo not given in full) [euspeclibcmpd1385],-0.12
17,CC(C)(O)CC[C@@H](O)[C@](C)(O)[C@@H]1CC[C@@]2(O)C3=C(CC[C@]12C)[C@@]1(C)C[C@H](O)[C@H](O)CC1C(=O)C3 (stereo partly drawn) [euspeclibcmpd1686],0.91
18,COc1ccc(-c2c(O)c3c(OC)c4c(cc3oc2=O)OC(C)(C)C=C4)cc1 [euspeclibcmpd1515],0.81
19,Cc1csc(/C(C#N)=C\C=C\c2ccccc2[N+](=O)[O-])n1,35.4 (active)
20,O=C(O)c1nc2cc(Cl)c(Cl)cc2[nH]c1=O [euspeclibcmpd1804],-0.361
21,CON=C(C(=O)NC1C(=O)N2C(C(=O)OCOC(=O)C(C)(C)C)=C(/C=C\c3scnc3C)CSC12)c1csc(=N)[nH]1 (stereo not given) [euspeclibcmpd753],0.022
22,CC1=C2CC(=O)C=C[C@]2(C)C2C(C1)C1CC[C@](O)(C(=O)COC(=O)CCC(=O)O)[C@@]1(C)C[C@@H]2O (stereo partly drawn) [euspeclibcmpd2224],-0.845

row,Compound,Srxn1-GFP intensity median modified Z-score
1,COC(=O)NN=Cc1c[n+]([O-])c2ccccc2[n+]1[O-] [euspeclibcmpd737],0.066
2,COc1ccc(Cc2c[nH]c(=N)[nH]c2=N)cc1OC [euspeclibcmpd456],-0.0911
3,C[C@]12CCC(=O)CC1=C1C[C@@H]1C1C2CC[C@@]2(C)C1[C@@H]1C[C@@H]1[C@@]21CCC(=O)O1 (stereo not given in full) [euspeclibcmpd608],-0.491
4,CCN(CC)CCNc1ccc(CO)c2sc3ccccc3c(=O)c12 [euspeclibcmpd550],13.8 (active)
5,N=c1[nH]c(N)ccc1N=Nc1ccccc1 [euspeclibcmpd230],0.85
6,OC[C@H]1O[C@@H](O[C@H]2[C@H](O)[C@@H](O)[C@@H](O)O[C@@H]2CO)[C@H](O)[C@@H](O)[C@@H]1O [euspeclibcmpd2099],-0.374
7,CC1OC(O[C@H]2/C=C/C=C/C=C/C=C/C=C/C=C/C=C/[C@H](C)[C@@H](O)[C@@H](C)[C@H](C)OC(=O)CC(O)CC(O)CCC(O)C(O)CC(O)C[C@]3(O)C[C@H](O)C(C(=O)O)C(C2)O3)C(O)[C@H](N)C1O (stereo not given in full) [euspeclibcmpd24],1.97 (active)
8,Cc1nnc(SC=C2CSC3C(NC(=O)Cn4cnnn4)C(=O)N3C2C(=O)O)s1 (stereo not given) [euspeclibcmpd2337],0.336
9,OC[C@H]1O[C@H](O[C@H]2[C@H](O)[C@@H](O)[C@H](O)O[C@@H]2CO)[C@H](O)[C@@H](O)[C@@H]1O [euspeclibcmpd2088],-0.629
10,CC(=O)O/C1=C2\C(C)[C@@H](OC(=O)C(O)[C@@H](NC(=O)c3ccccc3)c3ccccc3)C[C@@](O)([C@@H](OC(=O)c3ccccc3)C3[C@](C)(C1=O)[C@@H](O)C[C@H]1OC[C@@]31OC(C)=O)C2(C)C (stereo partly drawn) [euspeclibcmpd631],0.274
11,C=C1CC[C@H](O)C/C1=C/C=C1\CCC[C@]2(C)C([C@H](C)/C=C/[C@H](C)C(C)C)CC[C@@H]12 (stereo not given in full) [euspeclibcmpd112],2.55 (active)
12,O=c1cc(-c2ccccc2O)oc2cc(O)ccc12 [euspeclibcmpd1982],-0.161
13,COc1ccc2c(c1)OCC(Cc1ccc(O)c(OC)c1)C2=O (stereo not drawn) [euspeclibcmpd1837],0.677
14,O=S(=O)(c1ccc(Cl)nc1)N(CC1CCCO1)C1CCSC1 (stereo not given),1.21
15,CC(C)c1c(O)c(-c2cc3c(c(C(C)C)c2O)CCC2C(C)(C)CCC[C@]32C)cc2c1CCC1C(C)(C)CCC[C@]21C (stereo not given in full) [euspeclibcmpd1653],-0.248
16,C[C@]12CCC(=O)CC1=CCC1C2C(=O)C[C@@]2(C)C1CC[C@]2(O)C(=O)CO (stereo partly drawn) [euspeclibcmpd1248],-0.459
17,COc1cccc(-c2cc(=O)c3ccc(OC)cc3o2)c1 [euspeclibcmpd2098],1.56
18,CCCCNc1ccc(C(=O)OCCN(C)C)cc1 [euspeclibcmpd287],-0.0522
19,CCCCCN=C(N)NN=Cc1c[nH]c2ccc(OC)cc12 [euspeclibcmpd723],-0.285
20,C[C@@H]1CC2C3CC(F)=C4CC(=O)C=C[C@]4(C)[C@@]3(F)[C@@H](O)C[C@]2(C)[C@@]1(O)C(=O)CO (stereo not given in full) [euspeclibcmpd415],-0.177
21,CNCCCN1c2ccccc2Sc2ccccc21,2.13 (active)
22,Cc1cn[nH]c1 [euspeclibcmpd2215],-0.461

row,Compound,Srxn1-GFP intensity median modified Z-score
1,COc1ccc(C(=O)/C=C/c2cccc(Cl)c2)cc1,0.75
2,NCCCS(=O)(=O)O [euspeclibcmpd386],-0.0155
3,CC(C)=CCC=C(C)C=Cc1c(C)c(O)c2ccccc2c1O [euspeclibcmpd1484],-0.304
4,O=C(c1ccc(COc2ccc(Cl)cc2)cc1)N1CCN(Cc2ccc3c(c2)OCO3)CC1,1.17
5,CCN(CC)CCOc1ccc(/C(=C(\Cl)c2ccccc2)c2ccccc2)cc1 [euspeclibcmpd69],-1.55
6,NNCCc1ccccc1 [euspeclibcmpd231],0.202
7,CC[C@]1(O)CC2CN(CCc3c([nH]c4ccccc34)[C@@](C(=O)OC)(c3cc4c(cc3OC)N(C=O)[C@H]3[C@@](O)(C(=O)OC)[C@H](OC(C)=O)[C@]5(CC)C=CCN6CC[C@]43[C@@H]65)C2)C1 (stereo not given in full) [euspeclibcmpd836],27.5 (active)
8,CCN1CCN(C(=O)NC(C(=O)NC2C(=O)N3C2SC(C)(C)[C@@H]3C(=O)O)c2ccccc2)C(=O)C1=O (stereo not given in full) [euspeclibcmpd2069],0
9,CC1C/C=C/C=C/C=C/C=C/C(O[C@@H]2O[C@H](C)[C@@H](O)[C@H](N)[C@@H]2O)CC2OC(O)(CC(O)CC3OC3/C=C/C(=O)O1)CC(O)C2C(=O)O (stereo not given in full) [euspeclibcmpd858],-0.525
10,COc1ccc2c(c1OC)OC[C@@H](c1ccc(OC)c(OC)c1OC)C2 [euspeclibcmpd1365],0.0257
11,CCN(CC)CCCC(C)N=c1c2ccc(Cl)cc2[nH]c2ccc(OC)cc12 (stereo not drawn) [euspeclibcmpd261],19.2 (active)
12,CC1CCC2[C@@]3(C)C=CC(=O)C(C)(C)C3CC3OC(=O)C(=O)C1[C@]32C (stereo not given in full) [euspeclibcmpd1535],9.38 (active)
13,C[C@]12CC[C@@H](O)C[C@H]1CCc1ccccc12 [euspeclibcmpd1508],-0.327
14,O=C1CC(=O)c2c(c(O)c3ccccc3c2O)C1=O [euspeclibcmpd1727],8.98 (active)
15,Clc1ccc(Cn2c(CN3CCCC3)nc3ccccc32)cc1 [euspeclibcmpd1234],-0.0615
16,O=C(C(O)CO)C(O)CO (stereo not drawn) [euspeclibcmpd2280],-0.0858
17,CNC(=O)CN1CCC(NC(=O)NCc2ccc(C)n2C)CC1,0.3
18,CC1C2C(CC3C4CC[C@H]5C[C@@H](O)CC[C@]5(C)C4CC(=O)[C@@]32C)O[C@]12CC[C@@H](C)CO2 (stereo not given in full) [euspeclibcmpd1427],-0.425
19,CN1C(C(=O)N=c2cccc[nH]2)C(=O)c2sccc2S1(=O)=O (stereo not drawn) [euspeclibcmpd536],-0.404
20,O=[N+]([O-])c1ccc(O)c2ncccc12 [euspeclibcmpd1218],-0.363
21,CCN1CCN(C(=O)NC(C(=O)NC2C(=O)N3C(C(=O)O)=C(CSc4nnnn4C)CSC23)c2ccc(O)cc2)C(=O)C1=O (stereo not drawn) [euspeclibcmpd431],-0.443
